# Experimental data published in the supplement of paper PMC8728848.
# This is one part of a sample in which the strongest signals are shown more often than they occur.
# B1: PX9937J-pdi-523-26-523 (Parabacteroides distasonis) (protein)
# chain: EPVSSISDANYWKSPDLFKAFNIGLHGLLRSQSSYNIFVLGEPRSDIYGDQPFGGEATQGVERFSYNTINAEFTGISNFANFYTTLNQINLMIRRTNETDLLGEAEKNYYLGQAYGLRAYIYFHLLRSWGDVIITTEPTLGSELDISHLDKAASPASEVMDLIKKDIDASEKAFGGDYSYKQGKCYWSKPATLMLKGEVYLWSGRQMGGGTGDYTVAKTALQDLQQNGNLKLQEKFTDVFSFNNKENSEMIFALHSGKEDDFMMWRDYNWRNNMVPQREYMAGYCDETGTPFLEIPGYNLQGLMRYQVKKDHYLKSFREGDTRLKGTLKAVYKKHEDGTLEYIAPIQYKFQGTTLEGSNERSWYDDYPIYRYADALLLLAEAKALLGEDPSTEINAVRERAYGSEYFNAHKNEVAYPNDKGSFYNDNPFEAGDENVMEAILKERLREFFFEGKRWYDLRRFGKDYVLKYTTAQESRLLWPINEGALTNNPALKQTPGY
# Tests used:
# Assay in all cases: glycan array binding signal (z-score within array); higher = stronger binding
# Conditions in all cases: glycan notation: IUPAC condensed, linker removed
# Gal3S6S(b1-4)GlcNAc = target: Gal3S6S(b1-4)GlcNAc
# Procedure, shortened: (§1)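 The Consortium for Functional Glycomics database supplied 3228 glycan arrays, of which those lacking an available protein sequence were dropped. The binding signal, a within-array Z-score, was averaged across arrays of the same protein sequence and across linkers. Negative scores can be read as non-binding.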
# Gal4S6S(b1-4)GlcNAc = target: Gal4S6S(b1-4)GlcNAc
# Procedure, shortened: as §1
# GalNAc(b1-4)GlcNAc6S = target: GalNAc(b1-4)GlcNAc6S
# Procedure, shortened: as §1
# GalNAc3S(b1-4)GlcNAc = target: GalNAc3S(b1-4)GlcNAc
# Procedure, shortened: as §1
# Glc(b1-4)Glc = target: Glc(b1-4)Glc
# Procedure, shortened: as §1
# GlcA(b1-6)Gal = target: GlcA(b1-6)Gal
# Procedure, shortened: as §1
# [1] = target: GlcNAc(a1-4)Gal(b1-4)GlcNAc(b1-3)Gal(b1-4)GlcNAc
# Procedure, shortened: as §1
# [2] = target: GlcNAc(b1-2)Gal(b1-3)GalNAc
# Procedure, shortened: as §1
# [3] = target: GlcNAc(b1-2)[GlcNAc(b1-4)]Man(a1-3)[GlcNAc(b1-4)][GlcNAc(b1-2)[GlcNAc(b1-6)]Man(a1-6)]Man(b1-4)GlcNAc(b1-4)[Fuc(a1-6)]GlcNAc
# Procedure, shortened: as §1
# [4] = target: GlcNAc(b1-3)Gal(b1-4)GlcNAc(b1-3)Gal(b1-4)GlcNAc(b1-3)Gal(b1-4)GlcNAc(b1-3)Gal(b1-4)GlcNAc(b1-2)[GlcNAc(b1-3)Gal(b1-4)GlcNAc(b1-3)Gal(b1-4)GlcNAc(b1-3)Gal(b1-4)GlcNAc(b1-3)Gal(b1-4)GlcNAc(b1-6)]Man(a1-6)[GlcNAc(b1-3)Gal(b1-4)GlcNAc(b1-3)Gal(b1-4)GlcNAc(b1-3)Gal(b1-4)GlcNAc(b1-3)Gal(b1-4)GlcNAc(b1-2)Man(a1-3)]Man(b1-4)GlcNAc(b1-4)[Fuc(a1-6)]GlcNAc
# Procedure, shortened: as §1
# [5] = target: GlcNAc(b1-3)Gal(b1-4)GlcNAc(b1-3)GalNAc
# Procedure, shortened: as §1
# [6] = target: GlcNAc(b1-3)Gal(b1-4)GlcNAc(b1-6)[Gal(b1-3)]GalNAc
# Procedure, shortened: as §1
# [7] = target: GlcNAc6S(b1-3)Gal(b1-4)GlcNAc
# Procedure, shortened: as §1
# [8] = target: Man(a1-2)Man(a1-2)Man(a1-6)[Man(a1-3)]Man
# Procedure, shortened: as §1
# Man(a1-2)Man(a1-3)Man = target: Man(a1-2)Man(a1-3)Man
# Procedure, shortened: as §1
# [9] = target: Man(a1-2)Man(a1-3)[Man(a1-2)Man(a1-6)]Man(a1-6)[Man(a1-2)Man(a1-2)Man(a1-3)]Man
# Procedure, shortened: as §1
# [10] = target: Neu5Ac(a2-3)Gal(b1-3)GlcNAc(b1-3)Gal(b1-3)GlcNAc
# Procedure, shortened: as §1
# [11] = target: Neu5Ac(a2-3)Gal(b1-3)[Fuc(a1-4)]GlcNAc
# Procedure, shortened: as §1
# [12] = target: Neu5Ac(a2-3)Gal(b1-3)[Neu5Ac(a2-6)]GalNAc
# Procedure, shortened: as §1
# [13] = target: Neu5Ac(a2-3)Gal(b1-4)GlcNAc(b1-6)[Gal(b1-3)]GalNAc
# Procedure, shortened: as §1
# [14] = target: Neu5Ac(a2-3)Gal(b1-4)[Fuc(a1-3)]GlcNAc(b1-3)Gal(b1-4)GlcNAc
# Procedure, shortened: as §1
# [15] = target: Neu5Ac(a2-6)Gal(b1-4)GlcNAc(b1-2)Man(a1-3)Man(b1-4)GlcNAc(b1-4)GlcNAc
# Procedure, shortened: as §1
# [16] = target: Neu5Ac(a2-6)Gal(b1-4)GlcNAc(b1-2)Man(a1-3)[Gal(b1-4)GlcNAc(b1-2)Man(a1-6)]Man(b1-4)GlcNAc(b1-4)GlcNAc
# Procedure, shortened: as §1
# [17] = target: Neu5Ac(a2-6)Gal(b1-4)GlcNAc(b1-2)Man(a1-3)[Neu5Ac(a2-3)Gal(b1-4)GlcNAc(b1-2)Man(a1-6)]Man(b1-4)GlcNAc(b1-4)GlcNAc
# Procedure, shortened: as §1
# [18] = target: Neu5Ac(a2-6)Gal(b1-4)GlcNAc(b1-3)Gal(b1-3)GlcNAc
# Procedure, shortened: as §1
# [19] = target: Neu5Ac(a2-6)Gal(b1-4)GlcNAc(b1-6)[Gal(b1-3)]GalNAc
# Procedure, shortened: as §1
# [20] = target: Neu5Ac(a2-8)Neu5Ac(a2-8)Neu5Ac
# Procedure, shortened: as §1
# [21] = target: Neu5Ac(a2-8)Neu5Gc(a2-3)Gal(b1-4)GlcNAc
# Procedure, shortened: as §1
# [22] = target: Neu5Ac9Ac(a2-3)Gal(b1-4)GlcNAc
# Procedure, shortened: as §1
binder,measurement,setting,value
B1,glycan array binding signal (z-score),Gal3S6S(b1-4)GlcNAc,0.142
same,glycan array binding signal (z-score),Gal4S6S(b1-4)GlcNAc,-0.181
same,glycan array binding signal (z-score),GalNAc(b1-4)GlcNAc6S,4.57
same,glycan array binding signal (z-score),GalNAc3S(b1-4)GlcNAc,0.755
same,glycan array binding signal (z-score),Glc(b1-4)Glc,-0.296
same,glycan array binding signal (z-score),GlcA(b1-6)Gal,-0.638
same,glycan array binding signal (z-score),[1],-0.296
same,glycan array binding signal (z-score),[2],-0.438
same,glycan array binding signal (z-score),[3],-0.488
same,glycan array binding signal (z-score),[4],4.67
same,glycan array binding signal (z-score),[5],-0.404
same,glycan array binding signal (z-score),[6],-0.195
same,glycan array binding signal (z-score),[7],0.294
same,glycan array binding signal (z-score),[8],-0.284
same,glycan array binding signal (z-score),Man(a1-2)Man(a1-3)Man,-0.138
same,glycan array binding signal (z-score),[9],-0.317
same,glycan array binding signal (z-score),[10],-1
same,glycan array binding signal (z-score),[11],0.062
same,glycan array binding signal (z-score),[12],0.071
same,glycan array binding signal (z-score),[13],-0.1
same,glycan array binding signal (z-score),[14],3.41
same,glycan array binding signal (z-score),[15],-0.373
same,glycan array binding signal (z-score),[16],4.14
same,glycan array binding signal (z-score),[17],-0.327
same,glycan array binding signal (z-score),[18],-0.303
same,glycan array binding signal (z-score),[19],0.505
same,glycan array binding signal (z-score),[20],-0.094
same,glycan array binding signal (z-score),[21],9.17
same,glycan array binding signal (z-score),[22],-0.44
